# Assay outcomes as filed in PubChem.
# LASV entry inh = blocks Lassa virus binding to or entry into cells | Lassa virus pseudotype entry inhibition, cell reporter | Potency, µM (highest dose often 37.9 µM), for inactives: at the top dose activity change, negative = inhibition, usual class: inhibitors | AID 540256 | hit rate 1.2% among 300,000; calls by dose curve; tested in HEK293 cells; further: potency means the concentration at half of the fitted maximal effect; nearly all actives have a fitted effect of over 50% in size
# Marburg entry inh = inhibitors of Marburg virus binding or cell entry. AID 540276. Potency, µM (titrated, usually from 37.8 µM), inactives show at the highest dose activity change, negative = inhibition, actives largely listed as inhibitors. Marburg virus pseudotyped entry inhibition, cell reporter. hit rate 1.8% among 300,000; calls by dose curve; tested in HEK293 cells; further: potency means the concentration at half of the fitted maximal effect
# FMDV antiviral = blocks foot and mouth disease virus; FMDV antiviral cell-based qHTS; hit rate 1.2% among 410,000; Potency, µM (top dose mostly 57.9 µM), for the others: at the highest dose activity change, negative = inhibition, actives largely listed as inhibitors; calls by dose curve; tested in HEK293T cells; further: read-out not given here; potency means the concentration at half of the fitted maximal effect; nearly all actives have a fitted effect of over 45% in size
# HCMV antiviral = inhibitors of human cytomegalovirus | HFF cells, HCMV-luciferase reporter, 72 h; stronger effect = lower value | activity change, negative = inhibition, % at 57.5 µM | hit rate 4.5% among 410,000 | AID 1259415; in the data active means activity change below about -60%; inconclusive means no clear call, values can overlap the other calls; inactive means above about -39%
#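 Screen run at 2 compound doses on HFFs infected with reporter HCMV, MOI 1 PFU/cell. Luciferase activity from cell lysates at 72 h post infection gave inhibition relative to buffer-only and Salinomycin wells.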
# * marks the source's active call; other numbers are inactive results; ? = inconclusive; · = no result given; + = active, no number; ! = not confirmed by another sample; [ ] = remark or other dose. An excerpt weighted towards active compounds, which were near 6.2% of everything screened. On the % scale 0 is the no-effect control and ±100 the full control effect.
SMILES,LASV entry inh,Marburg entry inh,FMDV antiviral,HCMV antiviral
O=C(COc1ccc(/C=N/NC(=O)c2ccc(O)cc2)cc1)Nc1cccc([N+](=O)[O-])c1,·,·,-1%,33
COCCCNC(NC(=O)c1ccc(Br)cc1)C(Cl)(Cl)Cl (configuration not stated),11%,6%,0%,-66*
O=C(c1ccc(CNS(=O)(=O)c2ccccc2)cc1)N1CCN(Cc2ccccc2)CC1,?,?,?,-76*
COc1ccccc1-n1c(=O)c2c3c(sc2n(Cc2ccccc2F)c1=O)CN(C(C)=O)CC3,5%[46.1 µM],·,-17%,24
CC(C)c1nn2c(=O)cc(COC(=O)c3ccccc3NC(=O)c3cccc(Cl)c3)nc2s1,17%[46.1 µM],·,8.9µM*,-30
O=c1cc(-c2ccccc2)nc(SCCOc2ccccc2Cl)[nH]1,7%,-3%,-5%,-28
CCCCCOc1ccc(NS(C)(=O)=O)cc1,9%,23%,42%,125
COc1ccccc1OCC(=O)N(Cc1nc(-c2ccccc2)no1)C1CCCCC1,-23%,?,-21%,14
COC(=O)c1cc(OC)c(OC)cc1NC(=O)c1ccco1,-5%,-25%,?,-10
CC(C)CCNC(=O)Cn1cc2c(n1)CCCCC2,·,·,-3%,9
COc1ccc(NC(=O)CS(=O)(=O)Cc2ccccc2)c([N+](=O)[O-])c1,14%,16%,26%,-6
Cn1ccnc1SCc1cn2cc(Br)ccc2n1,?,6.3µM*,-26%,-17
Oc1cccc2ccc(/C=C/c3c(F)cccc3Cl)nc12,18µM*,?,15%,45
Cc1ccc(S(=O)(=O)N(Cc2ccccc2)c2ccccc2C(=O)Nc2ccccc2C(=O)NCc2ccco2)cc1,-3%,16µM*,13%,?
CCCNC(=O)c1ccccc1NC(=O)COc1ccc(OC)cc1,10%,17%,-26%,5
CC(=O)NCCNc1ncnc2ccc(-c3ccccc3Cl)cc12,·,·,-5%,·
Fc1cccc(-c2cc3nc4c(c(NCc5ccco5)n3n2)CCCC4)c1,13%,?,·,61
O=C(O)c1cccc(C(=O)O)c1S(=O)Cc1ccccc1 (configuration not stated),·,·,·,-66*
Cn1nnnc1Sc1ncnc2scc(-c3ccc(-c4ccccc4)cc3)c12,·,·,?,-97*
Cc1ccc2nc(SCC(=O)NCC3Cc4cc(-c5ncccc5C)ccc4O3)[nH]c2c1 (configuration not stated),·,·,-28%,·
Cc1ccc(S(=O)(=O)N2CCOCC2)cc1NC(=O)COc1ccc(-c2nnco2)cc1,?,?,-27%,9
C[C@H](CO)N1C[C@H](C)[C@@H](CN(C)CC2CCOCC2)Oc2ncc(Br)cc2C1=O,·,·,-4%,-5
Cc1cccc(NC(=O)c2cc3n(n2)C(C(F)(F)F)CC(c2ccc4c(c2)OCO4)N3)c1 (configuration not stated),?,?,-18%,3
CCC(C)c1ccc(OCC(=O)Nc2cccc(-c3nc4ncccc4o3)c2)cc1 (configuration not stated),-24%[46.1 µM],?,?,20
CC(Cc1cccs1)NC(=S)Nc1ccc(Cl)c(Cl)c1 (configuration not stated),-10%,-6%,38%,?
SMILES,LASV entry inh,Marburg entry inh,FMDV antiviral,HCMV antiviral
CN(C)c1ccc(/C=N/NC(=O)c2ccn(C)n2)cc1,?,-2%,3%,72
C=C1C2C[C@H](O)C(C)(C)[C@@]2(O)[C@H](O)C[C@]23C[C@@](C)(O)[C@H](CC[C@H]12)[C@H]3OC(C)=O (some centres not stated),1%,25%,6%,-1
Cc1ccc(S(=O)(=O)N2C[C@@H]3CCCC[C@@H]3[C@@H](C)[C@H]2c2cn(Cc3ccccc3)c3ccccc23)cc1,·,·,0%,-97*
CC(C)c1ccc(C(=O)NN2CCOCC2)cc1,·,·,-4%,16
CC(=O)n1cc(-c2ccncc2)c2ccccc21,·,·,-21%,-94*
COc1ccccc1NCCC(=O)OCC(=O)NC1CC1,·,·,5%,-83*
O=C(Nc1nc(-c2ccccn2)cs1)c1ccc(F)c(S(=O)(=O)N2CCOCC2)c1,·,·,?,-97*
Cn1c(-c2cccc(OCc3ccccc3)c2)nc2c1c(=O)[nH]c(=O)n2Cc1ccccc1,?,-8%,35µM*,-15
Nc1c(Cl)cc(C(=O)NC2CC2)cc1Cl,0%[46.1 µM],11µM*,-1%,2
Cc1nc2scc(-c3ccc(C(C)C)cc3)c2c(=O)n1N,12%,?,?,-62*
CC1(Cc2ccc(F)cc2)C(=O)Nc2ccc(-c3cccnc3)cc21 (configuration not stated),·,·,0%,-64*
CCc1cccc(CC)c1-n1c(SCc2cc(=O)n3ccsc3n2)nnc1-c1cccnc1,-24%,0%,-13%,49
